Measured values: PubChem BioAssay

target: Alpha-2C adrenergic receptor (Homo sapiens) (UniProt P18825); assay: modulators of alpha2C/GIRK thallium flux, primary screen, cell-based, HEK293 alpha2C/GIRK1/2 (AID 624;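 active means fluorescence slope after compound addition differing from the mean of all screened samples at 99.7% confidence, in either direction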;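 further: slope of fluorescence ratio to pre-addition baseline per second over 15 to 24 s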); settings: thallium flux BTC fluorescence, at 10 µM, actives lie on both sides
Sequence (P18825 whole entry, looked up): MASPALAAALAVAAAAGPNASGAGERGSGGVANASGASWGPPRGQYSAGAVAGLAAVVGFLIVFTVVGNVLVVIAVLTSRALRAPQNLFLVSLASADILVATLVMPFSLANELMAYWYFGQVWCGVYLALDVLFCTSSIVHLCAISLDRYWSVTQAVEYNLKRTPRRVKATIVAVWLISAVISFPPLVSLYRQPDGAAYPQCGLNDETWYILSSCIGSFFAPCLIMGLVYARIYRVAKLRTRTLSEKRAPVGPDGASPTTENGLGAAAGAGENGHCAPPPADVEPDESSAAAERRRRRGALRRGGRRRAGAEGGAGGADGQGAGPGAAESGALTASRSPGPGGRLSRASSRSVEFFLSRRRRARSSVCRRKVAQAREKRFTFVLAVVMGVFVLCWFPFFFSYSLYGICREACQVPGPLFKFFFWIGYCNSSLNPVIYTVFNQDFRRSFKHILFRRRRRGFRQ

slope, inactive:
Nc1nc(CSc2nc3ccccc3[nH]2)nc(N2CCOCC2)n1 0.00382, CN1CCN(c2nc(-c3ccncc3)nc3ccccc23)CC1 0.00562, Cc1cc(=O)[nH]c(SCC(=O)NCc2ccco2)n1 0.00478, COc1ccc(NC(=O)NCCN2C(=O)C3C4C=CC(C4)C3C2=O)cc1 (stereo not given) 0.00569, CCC(=O)c1ccc(OCC(O)CN2CCN(S(=O)(=O)N3CCCCC3)CC2)cc1 (stereo not given) 0.00309, O=C(c1cccs1)N(Cc1ccco1)Cc1cc2ccccc2[nH]c1=O 0.00483, COc1cccc(NC(=O)C2CCN(c3ncccn3)CC2)c1 0.00449, CC(=O)Nc1ccc(-c2nn[nH]n2)cc1Cl 0.00431, COc1cccc(N(C(=O)c2ccco2)C(C(=O)NC2CCCC2)c2ccc(N(C)C)cc2)c1 (stereo not given) 0.00648, CCN(CC)C(=O)C1CCC(CNS(=O)(=O)c2cccc3cccnc23)CC1 (stereo not given) 0.00724, COc1ccc(C(=O)COC(=O)CCn2nnc(-c3cccs3)n2)cc1 0.00571, Fc1cccc(-c2cc3nc4c(c(N5CCN(c6cnccn6)CC5)n3n2)CCCC4)c1 0.00757, Cc1ccc(Nc2cc(C)nc3ncnn23)c(Cl)c1 0.00625, O=C1CCC(c2ccccc2)N1C(=O)c1cccnc1 (stereo not given) 0.00593, CC1CCc2c(sc3c2C2=NS(=O)(=O)CCN2C=N3)C1 (stereo not given) 0.00732, CCn1c(SCc2nc(-c3cccs3)no2)nnc1-c1c[nH]c2ccccc12 0.0036, CC(CN1CCCCC1)OC(=O)c1ccc2c(c1)OCO2 (stereo not given) 0.00425, CN1CCN(S(=O)(=O)c2ccc(NC(=O)Nc3cccc(Cl)c3)cc2)CC1 0.00476, CCC(C)OC(=O)c1[nH]c2c(c1C)C(=O)CC(c1ccc(N(C)C)cc1)C2 (stereo not given) 0.00616, COc1cccc(C=Nc2ccc3c(c2)OCCO3)c1O 0.00551, O=C(Cn1ncc2c1-c1ccccc1OC2)Nc1ccc(Cl)cn1 0.00703, CCOC(=O)c1c(C)n(C)c2c(C)cc(O)c(OC(C)=O)c12 0.00417, COc1ccccc1CCNC(=O)C1CCCO1 (stereo not given) 0.00423, CCCSc1nnc2nc3c(nn12)c1ccccc1n3C 0.0026, CCN(CCNC(=O)C1CCN(S(=O)(=O)c2cccc3cccnc23)CC1)c1ccccc1 0.00561

tested on: not listed separately; assay: inhibitors of Sendai virus-induced IRF3 signaling, primary screen, TLR/RLR signaling modifier project, cell-based, Sendai virus stimulus, luciferase, 10K MLSCN set (AID 602276); settings: HEK293 RL24 IRF3 luciferase reporter, at 10 µM, stronger effect = higher value;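 further: firefly luciferase from ISG56 promoter only with Renilla not read in this screen; 0% = Sendai virus plus DMSO and 100% = medium plus DMSO without virus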

inhibition, inactive:
Cn1c(SCC(=O)c2ccc(-c3ccccc3)cc2)nnc1-c1ccco1 3.76%, Cc1ccccc1NC(=O)CSc1nnc(Cc2cccn2C)n1-c1ccc(F)cc1 -3.98%, CC(=O)N1CCc2c(sc(NC(=O)c3ccc(S(=O)(=O)N(C)C)cc3)c2C#N)C1 -4.77%, Cc1c(NC(=O)c2nn(C)c(=O)c3ccccc23)c(=O)n(-c2ccccc2)n1C 0.784%, CCOC(=O)C1C(=O)N(C(=O)c2ccc(OC)cc2)CC1c1ccccc1 (stereo not given) 12.3%, C=CCSc1nnc(-c2cccnc2)o1 1.31%, O=C(CCCn1c(=S)[nH]c2cc3c(cc2c1=O)OCO3)N1CCN(c2ccccc2F)CC1 8.7%, COc1ccc(OCC(=O)Nc2ccc(N3CCOCC3)c(Cl)c2)cc1 10.5%, CCNc1ccc2c(Cl)cc(=O)oc2c1 4.11%, Cc1cc(Br)ccc1NC(=O)CCN1C(=O)c2ccncc2C1=O -13.8%, CC(=O)Nc1ccc(S(=O)(=O)N2CCN(C(=O)CCC3CCCC3)CC2)cc1 24.2%, Cc1ccccc1NC(=O)C1CCCN(S(=O)(=O)c2cccc3cccnc23)C1 (stereo not given) 1.01%, C(#Cc1ccccc1)Cn1nnc2ccccc21 -41.6%, COc1ccccc1N1CCN(C/C(O)=C(\C#N)c2nc(-c3ccccc3)cs2)CC1 -9.12%, Cn1c(CN2CCOCC2)nnc1SCC(=O)NCCc1ccccc1 -8.38%, Nc1nc(CSc2nc3ccccc3[nH]2)nc(N2CCOCC2)n1 3.37%, CN1CCN(c2nc(-c3ccncc3)nc3ccccc23)CC1 11.9%, Cc1cc(=O)[nH]c(SCC(=O)NCc2ccco2)n1 18.4%, COc1ccc(NC(=O)NCCN2C(=O)C3C4C=CC(C4)C3C2=O)cc1 (stereo not given) -29.6%, CCC(=O)c1ccc(OCC(O)CN2CCN(S(=O)(=O)N3CCCCC3)CC2)cc1 (stereo not given) 14.1%, O=C(c1cccs1)N(Cc1ccco1)Cc1cc2ccccc2[nH]c1=O -11%, COc1cccc(NC(=O)C2CCN(c3ncccn3)CC2)c1 0.711%, CC(=O)Nc1ccc(-c2nn[nH]n2)cc1Cl 13.2%, COc1cccc(N(C(=O)c2ccco2)C(C(=O)NC2CCCC2)c2ccc(N(C)C)cc2)c1 (stereo not given) 6.61%, CCN(CC)C(=O)C1CCC(CNS(=O)(=O)c2cccc3cccnc23)CC1 (stereo not given) 11.4%, COc1ccc(C(=O)COC(=O)CCn2nnc(-c3cccs3)n2)cc1 -6.55%, Fc1cccc(-c2cc3nc4c(c(N5CCN(c6cnccn6)CC5)n3n2)CCCC4)c1 -15.7%, Cc1ccc(Nc2cc(C)nc3ncnn23)c(Cl)c1 6.25%, O=C1CCC(c2ccccc2)N1C(=O)c1cccnc1 (stereo not given) -4.49%, CC1CCc2c(sc3c2C2=NS(=O)(=O)CCN2C=N3)C1 (stereo not given) 11.9%, CCn1c(SCc2nc(-c3cccs3)no2)nnc1-c1c[nH]c2ccccc12 10.2%, CC(CN1CCCCC1)OC(=O)c1ccc2c(c1)OCO2 (stereo not given) 6.1%, CN1CCN(S(=O)(=O)c2ccc(NC(=O)Nc3cccc(Cl)c3)cc2)CC1 -1.37%, CCC(C)OC(=O)c1[nH]c2c(c1C)C(=O)CC(c1ccc(N(C)C)cc1)C2 (stereo not given) -57.4%, COc1cccc(C=Nc2ccc3c(c2)OCCO3)c1O 12.6%, O=C(Cn1ncc2c1-c1ccccc1OC2)Nc1ccc(Cl)cn1 9.19%, CCOC(=O)c1c(C)n(C)c2c(C)cc(O)c(OC(C)=O)c12 4.23%, COc1ccccc1CCNC(=O)C1CCCO1 (stereo not given) 0.904%, CCCSc1nnc2nc3c(nn12)c1ccccc1n3C 5.91%, CCN(CCNC(=O)C1CCN(S(=O)(=O)c2cccc3cccnc23)CC1)c1ccccc1 11.9%
